# Inconclusive results are not listed. Where a call stands in place of a potency, no number is given. The source made the active and inactive calls. Calls follow the shape of the dose curve; as a rule, active = well fitted curve in the direction sought with a large enough effect; inconclusive = small, poorly fitted or top-dose-only effect, or another doubt; inactive = no such curve, though single readings can be large; an effect the other way counts as inactive or inconclusive.
# Tests used:
# [1] = biological target: Aldehyde dehydrogenase, mitochondrial (Homo sapiens) (UniProt P05091); assay: qHTS for Inhibitors of the Aldehyde Dehydrogenase Family (ALDH2) Primary screen (AID 2061308); also: nearly all actives have a fitted effect of over 55% in size
# [2] = biological target: Retinaldehyde dehydrogenase 3 (Homo sapiens) (UniProt P47895); assay: qHTS for Inhibitors of the Aldehyde Dehydrogenase Family (ALDH1A3) Primary screen (AID 2061315)
SMILES,Potency [1],Potency [2]
Cc1cc(C)n2ncc(C(=O)Nc3ccc(C)c(C)c3)c2n1,inactive,inactive
O=C(CNC(=O)c1ccc([N+](=O)[O-])cc1)OC(C(=O)Nc1cc(C(F)(F)F)ccc1Cl)c1ccccc1 (configuration not stated),inactive,inactive
CCN(CC)CCCC(C)n1c(-c2ccccc2)nc2c(NCCO)nc(C)nc21 (configuration not stated),inactive,inactive
CCOC(=O)c1cccc(NS(=O)(=O)c2ccc(NC(=O)Cc3ccc(Cl)c(Cl)c3)cc2)c1,inactive,inactive
Cc1ccc(-c2nn3c(C)nnc3s2)cc1NC(=O)c1ccc(-c2cccc(Cl)c2)o1,inactive,inactive
Cc1ccc(CSc2nnc(-c3cccc4ccccc34)o2)cc1,inactive,inactive
COc1cccc(NC(=S)N2CCN(c3cc(C(F)(F)F)cc(C(F)(F)F)c3)CC2)n1,inactive,inactive
COc1ccc(OC)c(C2=Nn3c(nnc3-c3cc(OC)ccc3OC)SC2)c1,inactive,inactive
Cc1ccccc1OC1=NS(=O)(=O)c2ccccc21,inactive,inactive
Cc1ccc(C(=O)N2CCc3cc(-c4nc(NC(=O)Cc5ccc6c(c5)OCO6)sc4C)ccc32)cc1,inactive,inactive
CS(=O)(=O)c1ccc(C(=O)OCC(=O)N2CCN(CCC3CCCCC3)CC2)cc1[N+](=O)[O-],inactive,inactive
COc1cccc(-c2ccc3ncnc(NCc4cccc(C)c4)c3c2)c1,inactive,inactive
CCCn1c(C)nc2c(NCCCN(C)C)nc(C)nc21,inactive,inactive
Cc1cccc(CNc2ccnc(-c3ccccc3C(F)(F)F)n2)c1,inactive,inactive
CCOC(=O)Nc1sc2c(c1C(N)=O)CCCC2,inactive,inactive
Nc1cccc([S+](=O)([O-])N2CCCN([S+](=O)([O-])c3cccc(N)c3)CC2)c1,inactive,inactive
c1ccc(OCc2nnc3n2N=C(c2ccccc2)CS3)cc1,inactive,inactive
O=C(Nc1ncc(Cc2ccc(C(F)(F)F)cc2)s1)c1ccc(-c2ccccc2)o1,inactive,inactive
COc1cccc(CNc2ccc(S(=O)(=O)Nc3ccccc3)cc2)c1O,inactive,inactive
CC(=O)Nc1ccc(S(=O)(=O)N2CCCN(S(=O)(=O)c3ccc4c(c3)OCCO4)CC2)cc1,inactive,inactive
O=C(Nc1nnc(-c2ccncc2)s1)Nc1ccc(Cl)cc1F,inactive,inactive

SMILES,Potency [1],Potency [2]
CCN(CC)CCCC(C)n1c(-c2ccccc2)nc2c(NC3CCCCC3)nc(C)nc21 (configuration not stated),inactive,inactive
COc1cccc(Cn2ncc3c4sc(SC)cc4n(C)c3c2=O)c1,inactive,inactive
CCn1c(-c2nonc2N)nc2c(C#CC(C)(C)O)ncc(OCC3CCCNC3)c21 (configuration not stated),inactive,inactive
O=C(O)c1ccc(-c2noc(-c3cccc(Cl)c3)n2)cc1,inactive,inactive
CCN1CCCC1Cn1c(-c2ccccc2)nc2c(N3CCOCC3)nc(C)nc21 (configuration not stated),inactive,inactive
CNc1oc(-c2ccccc2-c2ccccc2)nc1C#N,inactive,inactive
COc1cccc(C2N=C(Nc3nc4ccccc4o3)NC3=C2C(=O)CCC3)c1 (configuration not stated),inactive,inactive
Cc1csc(CNc2ncnc3ccc(-c4ccco4)cc23)c1,inactive,inactive
CCCn1c(C)nc2c(NCCN3CCOCC3)nc(C)nc21,inactive,inactive
Cc1ccc(OCCn2c(CCNC(=O)c3cccc4ccccc34)nc3ccccc32)cc1,inactive,inactive
CC(=O)Nc1ccc(S(=O)(=O)N2CCN(S(=O)(=O)c3c(F)cccc3F)CC2)cc1,inactive,inactive
Fc1cccc(-c2nc3ccccc3s2)c1,inactive,inactive
COCCN(CCOC)c1nc(C)nc2c1nc(-c1ccccc1)n2CCN1CCOCC1,inactive,inactive
COCCNc1nc(C)nc2c1nc(-c1ccccc1)n2CCCN1CCCCC1C (configuration not stated),inactive,inactive
Cc1cccc(-c2ccc3ncnc(NCc4cccs4)c3c2)c1,inactive,inactive
COc1ccc2nc(-c3ccccc3OCc3ccccc3)sc2c1,inactive,inactive
Fc1ccc(-c2c(P(=S)(c3ccccc3)c3ccccc3)n3ccccc3[n+]2C/C=C/c2ccccc2)cc1,inactive,inactive
Cc1nc(NCc2ccccc2)c2nc(-c3ccccc3)n(CCCN3CCCCC3C)c2n1 (configuration not stated),inactive,inactive
Cc1cccc(CNc2ccnc(-c3ccc(C(F)(F)F)cc3)n2)c1,inactive,inactive
C=C1C(=O)O[C@@H]2/C=C(\CO)CC/C=C(/C=O)C[C@@H](O)[C@@H]12,inactive,inactive

# Source: PubChem BioAssay (NCATS)
